Compound activity (PubChem)
LMP1 NFkB inh = reduces LMP1-driven NF-kappaB luciferase signal; LMP1-induced NF-kappaB luciferase reporter cells, luminescence; inhibition, % at 12.5 µM; 350,000 tested, 0.69% active; AID 504558; in the data active = inhibition above about 41%
PAX8 inh HTS = inhibitors of PAX8 transcriptional activity in RMG-I cells. RMG-I TPO-luciferase reporter, SteadyGlo, 24 h. inhibition, % at 12.6 µM. 360,000 tested, 1.2% active. AID 652154;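 active = mean replicate inhibition at least 60% with every replicate also reaching 60%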;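 note: luciferase light reporting Pax8 driven TPO promoter activity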
Env fusion inh = blocks HIV Env-driven cell-cell fusion | inhibition, % at 12.3 µM | HeLa-JRFL Env/CEM21 cell fusion, luciferase | 360,000 tested, 1.1% active;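 active = mean replicate inhibition score of at least 50 and every replicate individually at or above 50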
N-glyco inh = blocks N-linked glycosylation in D54 reporter cells. 360,000 tested, 0.23% active. AID 588692. reporter increase, % at 12.5 µM. D54 ERlucT glycosylation luciferase reporter, 24 h; percent of 100 nM tunicamycin response;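 active = mean luciferase reporter signal, scaled so untreated is 0 and the glycosylation-blocking control 100, at or above a set limit in every replicate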;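 note: luciferase carries N-glycosylation sites so blocking glycosylation raises the light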
Shn3 3UTR inh = Schnurri-3 reporter inhibition in Clone20 osteoblasts. AID 588674. Clone20 osteoblast Shn3 3'UTR firefly luciferase, 24 h. inhibition, % at 12.5 µM. 360,000 tested, 0.52% active;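 active = mean inhibition of at least 75% with every replicate also reaching 75%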
NSD2 inh = inhibitors of human histone methyltransferase NSD2; O96028; NSD2 peptide methylation, AlphaScreen, 120 min; inhibition, % at 12.5 µM; 310,000 tested, 0.54% active; in the data active = inhibition above about 50%
Target sequence (O96028 whole entry, looked up): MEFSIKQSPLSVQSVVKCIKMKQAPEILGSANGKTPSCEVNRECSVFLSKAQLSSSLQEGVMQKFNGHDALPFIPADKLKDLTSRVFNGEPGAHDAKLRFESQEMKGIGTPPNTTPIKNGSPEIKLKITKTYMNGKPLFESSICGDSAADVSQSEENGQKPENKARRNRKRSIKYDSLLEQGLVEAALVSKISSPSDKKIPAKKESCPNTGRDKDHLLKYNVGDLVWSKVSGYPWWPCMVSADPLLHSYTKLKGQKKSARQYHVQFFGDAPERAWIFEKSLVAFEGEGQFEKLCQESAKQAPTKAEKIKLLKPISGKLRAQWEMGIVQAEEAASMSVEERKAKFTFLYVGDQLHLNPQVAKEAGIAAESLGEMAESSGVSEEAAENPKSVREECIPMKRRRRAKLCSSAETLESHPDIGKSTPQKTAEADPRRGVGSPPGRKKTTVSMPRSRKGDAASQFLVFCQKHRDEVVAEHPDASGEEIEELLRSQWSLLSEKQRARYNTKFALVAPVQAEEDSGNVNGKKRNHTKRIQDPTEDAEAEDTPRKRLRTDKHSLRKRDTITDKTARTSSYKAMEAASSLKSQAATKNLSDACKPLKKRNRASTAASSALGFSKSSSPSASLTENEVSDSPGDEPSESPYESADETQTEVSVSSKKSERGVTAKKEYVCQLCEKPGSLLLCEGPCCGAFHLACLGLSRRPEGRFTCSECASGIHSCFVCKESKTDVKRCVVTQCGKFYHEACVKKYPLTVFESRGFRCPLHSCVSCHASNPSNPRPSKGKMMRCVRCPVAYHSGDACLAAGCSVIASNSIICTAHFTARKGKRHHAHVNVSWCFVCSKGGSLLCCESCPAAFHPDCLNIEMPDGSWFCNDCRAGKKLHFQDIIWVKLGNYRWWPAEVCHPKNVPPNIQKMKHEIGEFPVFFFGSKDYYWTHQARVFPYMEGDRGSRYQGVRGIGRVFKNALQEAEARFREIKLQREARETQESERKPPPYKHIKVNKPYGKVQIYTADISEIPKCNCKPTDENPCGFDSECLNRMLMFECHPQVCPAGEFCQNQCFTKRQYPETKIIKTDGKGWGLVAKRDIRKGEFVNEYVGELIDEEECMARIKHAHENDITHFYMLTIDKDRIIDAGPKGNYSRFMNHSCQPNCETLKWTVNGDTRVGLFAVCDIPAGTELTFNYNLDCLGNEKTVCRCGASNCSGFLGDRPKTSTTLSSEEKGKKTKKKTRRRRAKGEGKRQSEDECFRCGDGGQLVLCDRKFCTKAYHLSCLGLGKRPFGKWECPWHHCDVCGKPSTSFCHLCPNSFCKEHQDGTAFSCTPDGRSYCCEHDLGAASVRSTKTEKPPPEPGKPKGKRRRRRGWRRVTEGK
Large screens that a line does not name were inactive; [ ] = remark or other dose. Shown are actives, neighbours in structure and some others; about 2.8% of the full set was active somewhere.

Cn1c(=O)[nH]c(=O)c2c1nc(N1CCNCC1)n2Cc1ccccc1	none
C[C@H](CO)N1C[C@H](C)[C@H](CN(C)C(=O)Nc2cccc3ccccc23)Oc2c(NC(=O)c3ccncc3)cccc2C1=O	none (no result: LMP1 NFkB inh, N-glyco inh, Shn3 3UTR inh, NSD2 inh)
Cc1ccc(S(=O)(=O)N[C@H]2C=C[C@H](CC(=O)NCCc3ccncc3)O[C@@H]2CO)cc1	none (no result: LMP1 NFkB inh, N-glyco inh, Shn3 3UTR inh, NSD2 inh)
Cc1cc(C)c(S(=O)(=O)Nc2nnc(CC(C)C)s2)c(C)c1	LMP1 NFkB inh 82
COC(=O)Nc1ccc(=O)n(Cc2c(Cl)cccc2Cl)c1	Env fusion inh 50
COc1cc(/C=C(\C(=O)O)c2ccc(S(=O)(=O)N3CCCCC3)s2)ccc1OC(F)F	none (no result: LMP1 NFkB inh, PAX8 inh HTS, Env fusion inh, N-glyco inh, Shn3 3UTR inh)
C[C@H](CO)N1C[C@H](C)[C@H](CN(C)Cc2ccc(-c3ccccc3)cc2)Oc2ccc(NS(=O)(=O)c3ccc(F)cc3)cc2CC1=O	PAX8 inh HTS 112.8 (no result: LMP1 NFkB inh, N-glyco inh, Shn3 3UTR inh, NSD2 inh)
CC(C)[C@H]1COCn2nncc2CC[C@@H](Cc2ccccc2)C(=O)N1	none (no result: LMP1 NFkB inh, N-glyco inh, Shn3 3UTR inh, NSD2 inh)
O=C(c1ccc2ccccc2n1)N1CCN(S(=O)(=O)c2ccc(Cl)cc2)CC1	Env fusion inh 56 (no result: NSD2 inh)
C[C@H](CO)N1C[C@H](C)[C@@H](CN(C)Cc2cccc(F)c2)Oc2ncc(C#C[C@@H](C)O)cc2C1=O	none (no result: LMP1 NFkB inh, PAX8 inh HTS, N-glyco inh, Shn3 3UTR inh, NSD2 inh)
O=C(Nc1ccc(Cl)cc1)Nc1nnc(CSCc2ccc(Cl)cc2)s1	LMP1 NFkB inh inconclusive, Env fusion inh 71.4
O=C(NCc1ccc2c(c1)OCO2)c1nc(S(=O)(=O)Cc2ccccc2F)ncc1Cl	Shn3 3UTR inh 95
C[C@@H]1CCCCO[C@H](CN(C)C(=O)CCCN(C)C)[C@H](C)CN([C@@H](C)CO)C(=O)c2cc(NS(=O)(=O)c3ccc(F)cc3)ccc2O1	none (no result: LMP1 NFkB inh, N-glyco inh, Shn3 3UTR inh, NSD2 inh)
COc1ccc(NC(=O)N[C@@H]2CC[C@@H](CC(=O)NC3CCCCC3)O[C@H]2CO)cc1	none (no result: LMP1 NFkB inh, N-glyco inh, Shn3 3UTR inh, NSD2 inh)
O=C(c1ccc(Cl)c(Cl)c1)N1CCC(=O)N(C(COCc2ccccc2)Cc2ccccc2)CC1 (stereo not drawn)	Env fusion inh 86 (no result: NSD2 inh)
COCCCNC(=O)c1ccccc1Oc1ccccc1	none (no result: PAX8 inh HTS, Env fusion inh)
COC(=O)[C@@]12C[C@@H](CC(=O)N3CCN(C(=O)c4ccco4)CC3)C(=O)N(Cc3ccccc3)C1=CCC(C)(C)C2	PAX8 inh HTS 88 (no result: LMP1 NFkB inh, N-glyco inh, Shn3 3UTR inh, NSD2 inh)
C[C@@H]1CCCCO[C@H](CN(C)C)[C@H](C)CN([C@@H](C)CO)C(=O)c2cc(N(C)C)ccc2O1	none (no result: LMP1 NFkB inh, N-glyco inh, Shn3 3UTR inh, NSD2 inh)
COC(=O)[C@]12C[C@H](CC(=O)N3CCN(C(=O)c4ccco4)CC3)C(=O)N(Cc3ccc4c(c3)OCO4)C1=C[C@H](C(C)(C)C)O[C@@H]2C	none (no result: LMP1 NFkB inh, N-glyco inh, Shn3 3UTR inh, NSD2 inh)
O=C(C[C@H]1C[C@H]2c3cc(NC(=O)C4CCC4)ccc3O[C@H]2[C@H](CO)O1)NCc1cc(F)ccc1F	none (no result: LMP1 NFkB inh, N-glyco inh, Shn3 3UTR inh, NSD2 inh)
O=c1c2ccccc2sc2ccc(C#CC3(O)CCCCC3)cc12	LMP1 NFkB inh 81, PAX8 inh HTS 69, Shn3 3UTR inh 89 (no result: NSD2 inh)
Cc1ccc(S(=O)(=O)Nc2ccc3c(c2)CC(=O)N([C@@H](C)CO)C[C@H](C)[C@@H](CN(C)Cc2ccc(Oc4ccccc4)cc2)O3)cc1	PAX8 inh HTS 79.6 (no result: LMP1 NFkB inh, N-glyco inh, Shn3 3UTR inh, NSD2 inh)
CO[C@@H]1CN(C)C(=O)c2cc(NC(=O)C3CC3)ccc2OC[C@H](C)N(Cc2cncnc2)C[C@@H]1C	none (no result: LMP1 NFkB inh, N-glyco inh, Shn3 3UTR inh, NSD2 inh)
COc1ccc(S(=O)(=O)Nc2ccc3c(c2)C(=O)N([C@H](C)CO)C[C@@H](C)[C@@H](CN(C)C(=O)Nc2ccc(F)cc2)O3)cc1	none (no result: LMP1 NFkB inh, N-glyco inh, Shn3 3UTR inh, NSD2 inh)
C[C@H](CO)N1C[C@H](C)[C@@H](CN(C)C(=O)Nc2ccccc2)Oc2c(NC(=O)c3cnccn3)cccc2C1=O	none (no result: LMP1 NFkB inh, Env fusion inh, N-glyco inh, Shn3 3UTR inh, NSD2 inh)
O=[N+]([O-])c1ccc(Sc2nnnn2-c2ccccc2)nc1	PAX8 inh HTS 78.5 (no result: LMP1 NFkB inh, N-glyco inh, Shn3 3UTR inh)
